# Measured values reported in PubChem BioAssay AID651998 (The Scripps Research Institute Molecular Screening Center, 2013).
# Biological target: Acyl-protein thioesterase 1 (Homo sapiens) (UniProt O75608)
# Assay: LYPLA1 enzyme kinetics with inhibitors – biochemical, substrate-based fluorescence, Ki, Km, late-stage follow-up (AID 651998)
# Details: recombinant LYPLA1, resorufin acetate hydrolysis fluorescence, without test compound, enzyme Km for substrate
# Chain of Acyl-protein thioesterase 1 (Homo sapiens) (O75608 whole entry, looked up): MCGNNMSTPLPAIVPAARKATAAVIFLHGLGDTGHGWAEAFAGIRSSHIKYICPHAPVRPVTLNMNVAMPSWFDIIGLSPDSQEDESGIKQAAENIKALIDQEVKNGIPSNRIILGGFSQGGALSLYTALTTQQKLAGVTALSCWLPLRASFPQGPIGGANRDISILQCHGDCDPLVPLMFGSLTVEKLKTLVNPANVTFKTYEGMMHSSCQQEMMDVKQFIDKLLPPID
structure (smiles),measurement,value
O=C(CN1CCN(C(=O)c2ccco2)CC1)Nc1cc(C(F)(F)F)ccc1Cl,Km,28.3 µM
